# Source: PubChem (National Center for Advancing Translational Sciences (NCATS))
# TDP1 cell CPT: DT40-hTDP1 cell growth loss with CPT | AID 686979 | Potency, µM (titrated, usually from 46.2 µM), without a hit: top-dose activity change, negative = growth inhibition, most hits filed as inhibitors | 420,000 tested, 12% active | chicken DT40 Tdp1-/-;hTDP1 cells + 20 nM CPT, ATP luminescence, 48 h; note: nearly all actives have a fitted effect of over 55% in size
#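 Cell growth measured by CellTiter-Glo luminescence after a minimum 48 h, 37 C compound exposure with 20 nM CPT in Tdp1-knockout DT40 cells stably expressing hTDP1, seeded 400/well; qHTS titration format.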
# HT1080 IDH1KD tx: kills HT-1080 cells with IDH1 knockdown | HT-1080 IDH1 knockdown viability, ATP luminescence, 48 h | 360,000 tested, 2% active | Potency, µM (top dose mostly 46.1 µM), inactives show at the highest dose activity, negative = toxicity, hits mostly cytotoxic;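 note: 0% = DMSO wells and -100% = cell-free medium wells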
#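 After a 2 h attachment period, IDH1KD HT-1080 cells took pin-transferred compound for 48 h at 37 °C; ATP-based luminescence after 10 min room-temperature reagent incubation reported viability.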
# KB-3-1 tox: kills parental KB-3-1 adenocarcinoma cells. KB-3-1 viability, CellTiter-Glo ATP luminescence, 72 h. Potency, µM (doses to about 46.1 µM), usual class: cytotoxic. 400,000 tested, 1.4% active; note: nearly all actives have a fitted effect of over 60% in size
#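 Cytotoxicity in the drug-sensitive parental line KB-3-1 was scored as loss of CellTiter-Glo luminescence following 72 h incubation with compound. Values come from curve fitting of normalized concentration-response data.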
# HT1080-NT tox: kills 2HG-producing HT-1080-NT fibrosarcoma cells. Potency, µM (doses to about 46.1 µM), inactives show top-dose activity, negative = less viability, most hits filed as cytotoxic. 360,000 tested, 1.6% active. HT-1080-NT fibrosarcoma viability, CellTiter-Glo ATP luminescence, 48 h. AID 686970;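 note: NT is the 2HG producing partner of a matched IDH1 knockdown line; 0% = DMSO-treated cells and -100% = media-only wells without cells; nearly all actives have a fitted effect of over 55% in size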
#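 Viability of the 2HG-overproducing fibrosarcoma line after 48 hours of compound exposure at 37 degrees C was determined by luminescence with CellTiter-Glo, and concentration-effect curves were then fitted and categorized.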
# TDP1 cell noCPT: qHTS for Inhibitors of human tyrosyl-DNA phosphodiesterase 1 (TDP1): qHTS in cells in absence of CPT | DT40 Tdp1-/- hTDP1 cells, no CPT, ATP luminescence, 48 h | AID 686978, 2013 | Potency, µM (highest dose often 46.2 µM), without a hit: top-dose activity change, negative = growth inhibition, usual class: inhibitors | 420,000 tested, 15% active; note: nearly all actives have a fitted effect of over 55% in size
#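 DT40 Tdp1-/-;hTDP1 cells, no CPT (DMSO vehicle only), 400 cells/well; compounds pin-transferred; ≥48 hr, 37 °C; CellTiter-Glo 30 min RT dark, luminescence read.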
# KB-V1 MDR tox: KB-V1 MDR subline cytotoxicity; AID 1347076; KB-V1 MDR cells viability, CellTiter-Glo, 72 h; 400,000 tested, 3.4% active; Potency, µM (doses to about 46.1 µM), usual class: cytotoxic; note: nearly all actives have a fitted effect of over 60% in size
#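 Cytotoxicity via CellTiter-Glo luminescence after 72 h compound exposure at 37 degrees C. Cells: drug-selected KB-V1 line, DMEM phenol-red free plus 10% FBS. Compounds tested at multiple concentrations; normalized data fitted to concentration-effect curves.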
# Active calls of the source: *; i = inactive; ? = inconclusive; . = no result given; [ ] = dose if it differs, or a comment. Rows were chosen to be rich in hits. Some 19% of all compounds tested hit in one or more screens of this group. Calls come from the whole dose curve; as a rule, active = well fitted curve in the direction sought with a large enough effect; inconclusive = small, poorly fitted or top-dose-only effect, or another doubt; inactive = no such curve, though single readings can be large; an effect the other way counts as inactive or inconclusive. Unless noted, % is set by controls: 0 for no effect and ±100 for the full control effect; potency is the fitted concentration of half-maximal effect.
SMILES,TDP1 cell CPT,HT1080 IDH1KD tx,KB-3-1 tox,HT1080-NT tox,TDP1 cell noCPT,KB-V1 MDR tox
Fc1ccc(-c2csc3ncnc(Nc4ccc(N5CCOCC5)cc4)c23)cc1,14.6µM*,?,i,?,23.1µM*,i
COc1cc(-c2coc3c(C(=O)NCc4ccccc4)cccc23)ccc1O,18.4µM*,?,i,18.4µM*,-76.5%,i
O=C(Cn1cc(C(=O)C(=O)N2CCOCC2)c2ccccc21)Nc1cccc(C(F)(F)F)c1,?,-11.5%,i,-9.5%,?,i
O=C(CCc1ccccc1)Nc1nnc(-c2ccc3c(c2)OCCO3)o1,-29.2%,-11.8%,i,-13.9%,-28.2%,i
Cc1ccc(NC(=O)c2ccccc2CCc2ccccc2)c(C)c1,-10.2%,-8.4%,i,-23.4%,-26.1%,i
CC(C)(C)c1ccc(C(=O)C[n+]2cccc(Br)c2)cc1,?,.,i,.,?,i
CCOC(=O)c1ccccc1NS(=O)(=O)c1ccc(N2CCCCS2(=O)=O)cc1,23.1µM*,.,i,.,16.4µM*,i
Cc1cc(C)c(NC(=O)CSc2nc(=O)[nH]c3c2CCCC3)c(C)c1,?,.,.,.,23.1µM*,.
COc1ccc(NC(=O)CN(C)C(=O)c2ccc3ccccc3c2)cc1,-10.2%,0.3%,i,-9.2%,?,i
O=C(CN1CCN(S(=O)(=O)c2ccccc2F)CC1)Nc1ccccc1C(=O)c1ccccc1,?,-4.2%,?,?,29.1µM*,?
Cc1ccc(-n2nnc(-c3nccn3C)n2)cc1,23.1µM*,?,?,?,20.6µM*,i
COc1ccc(NS(=O)(=O)c2cc(NC(=O)c3cccc(OCc4c(C)noc4C)c3)ccc2OC)cc1,?,-11.4%,i,-0.3%,23.1µM*,i
Cc1ccc(C(=O)NNC(=O)c2csc(N3CCOCC3)n2)s1,-6.5%,-1.6%,i,-11.6%,-11.3%,i
CCc1ccccc1Nc1nn2c(=O)c3ccc(C(=O)NCc4ccccc4Cl)cc3nc2s1,?,.,?,.,9.2µM*,i
O=C(/C=C/c1ccccc1)NC(NC(=S)Nc1ccc(C(=O)O)cc1)C(Cl)(Cl)Cl (configuration not stated),-5.5%,5.0%,i,10.8%,-7.3%,i
CC(c1ccccc1)N1CCn2c(nc3cc(NC(=O)NC4CCCCC4)ccc32)C1 (configuration not stated),22.4µM*,?,?,15.8µM*,22.4µM*,i
CCN1CCN(c2ccc(S(=O)(=O)N3CCCCC3)cc2NC(=O)c2cccc(C(F)(F)F)c2)CC1,?,1.8%,i,-21.1%,18.4µM*,i
COc1cc(C(=O)NCCN2C(=O)S/C(=C\c3cccs3)C2=O)cc(OC)c1OC,?,?,i,-24.2%,16.4µM*,?
CC1(C)OC2C(CO)OC(n3cnc4c(=S)nc(N)[nH]c43)C2O1 (configuration not stated),11.6µM*,-6.7%,?,?,14.6µM*,?
O=[N+]([O-])c1ccc(-c2nnc(-c3ccccc3)c(N3CCOCC3)n2)cc1,-20.4%,3.4%,i,2.8%,?,11.6µM*
COc1cn(CC(=O)Nc2ccccc2)c(CN2CCCCC2)cc1=O,2.0%,.,.,.,-7.1%,.
Cc1ccc2c(c1)N(C(=O)CCC(=O)NCc1ccccn1)CC(C)O2 (configuration not stated),-0.5%,-0.2%,i,2.0%,2.8%,i
C[C@]12c3[nH]c4cc(-c5ccco5)ccc4c3CCN1C(=O)[C@@H](CC(=O)NCc1cccc(C(F)(F)F)c1)C[C@@H]2C(=O)N1CCOCC1,?,-24.0%,i,-7.3%,?,i
Cn1cc(Br)c(C(=O)n2cc(Br)cn2)n1,?,1.7%,i,0.4%,-12.5%,i
COc1cccc(/C=N/NC(=O)c2ccc(=O)[nH]n2)c1O,23.1µM*,23.1µM*,i,?,14.6µM*,i
SMILES,TDP1 cell CPT,HT1080 IDH1KD tx,KB-3-1 tox,HT1080-NT tox,TDP1 cell noCPT,KB-V1 MDR tox
COCc1nnc(NC(=O)c2cccc(NC(=O)c3ccccc3)c2)s1,?,-5.3%,i,-4.8%,20.6µM*,i
CNS(=O)(=O)c1cccc(C(=O)Nc2cccc(Cl)c2)c1,-21.5%,-21.4%,i,-5.4%,?,i
Nc1nc(=S)c2ncn(C3OC(CO)C(O)C3O)c2[nH]1 (configuration not stated),4.11µM*,20.6µM*,5.8µM*,14.6µM*,8.2µM*,1.03µM*
CC1(C(=O)NS(=O)(=O)Cc2ccccc2)CCN1C(=O)CCc1ccccc1 (configuration not stated),3.7%,?,i,9.5%,1.3%,i
CCOC(=O)C1=C(C)c2ccccc2N(C(=O)OC)C1(C)C(=O)OCC (configuration not stated),10.3µM*,-0.1%,i,2.6%,10.3µM*,i
CN(C)S(=O)(=O)N1CCC(Oc2ccc(C(=O)N3CCCCCCC3)cc2)CC1,16.4µM*,-4.1%,?,-4.4%,16.4µM*,10.3µM*
CCCOC(=O)c1cccc(NC(=O)COc2ccc([N+](=O)[O-])cc2)c1,18.4µM*,?,i,-11.3%,23.1µM*,?
CNc1nc(C)nc(-n2nc(C)cc2C)n1,-9.0%,-1.1%,i,-4.5%,-3.7%,i
O=C(CCc1nc2ccccc2c(=O)[nH]1)NNC(=O)COc1cccc(F)c1,?,0.0%,i,-11.3%,-9.2%,i
CCOc1ccc(-n2cc(-c3ccccc3)c3c(SC(C)C(=O)OC)ncnc32)cc1 (configuration not stated),?,6.0%,i,1.9%,?,i
Cn1c(CN2CCCC2)nc2cc(NC(=O)c3cccs3)ccc21,-25.0%,18.3%,i,6.9%,?,i
Cc1ccc([N+](=O)[O-])cc1S(=O)(=O)Nc1cccc(S(=O)(=O)Nc2ccccc2C(=O)O)c1,-7.7%,2.4%,.,5.4%,10.7%,.
CC(NC(=O)Cn1ccc2cc(S(=O)(=O)N3CCCCCC3)ccc21)c1ccccc1 (configuration not stated),?,.,i,.,18.4µM*,i
CN(C(=O)c1cccc(NC(=O)Cc2cccc(NC(=O)C3CCN(C(=O)c4ccccc4)CC3)c2)c1)C1CCCC1,?,0.2%,i,-9.7%,?,?
Cc1ccc(C(=O)Nc2cccc(C(=O)N3CCOCC3)c2)cc1,-18.5%,3.3%,i,-1.0%,-1.1%,i
Cc1ccc(S(=O)(=O)N2CCc3cc(C(=O)Nc4c(C)cccc4C(C)C)ccc32)cc1,?,.,i,.,?,i
O=C(Nc1ccc(Cn2cccn2)cc1)c1ccc(COc2ccc(Br)cc2)cc1,-19.2%,-1.4%,i,3.7%,-19.0%,i
C[C@@]12C(=O)N(c3cccc(Cl)c3)C(=O)N1[C@@H]1c3ccccc3OC[C@@H]1[C@H]2c1ccccc1,?,0.2%,i,-9.5%,?,i
Cc1cc2c(cc1S(=O)(=O)Nc1ccc(C(C)C)cc1)OCCN2C,?,.,i,.,16.4µM*,i
